This is one part of a sample in which hits are shown more often than they occur.
AID inh = blocks human AID cytidine deaminase activity. AID deamination FRET fluorescence, UDG-coupled, 4 h. Potency, µM (series often up to 115 µM), usual class: inhibitors. Q9GZX7. 91,000 tested, 0.32% active; note: nearly all actives have a fitted effect of over 25% in size
Target sequence (Q9GZX7 whole entry, looked up): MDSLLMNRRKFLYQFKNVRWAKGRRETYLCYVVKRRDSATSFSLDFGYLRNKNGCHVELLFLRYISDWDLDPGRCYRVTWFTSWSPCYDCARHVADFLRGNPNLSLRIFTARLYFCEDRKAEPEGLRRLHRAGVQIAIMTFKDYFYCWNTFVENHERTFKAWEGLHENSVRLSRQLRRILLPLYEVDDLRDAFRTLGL
UDG counterscr = blocks uracil-DNA glycosylase in AID counter-screen; FRET deamination/UDG coupled assay, UDG read, 4 h; Potency, µM (titrated, usually from 115 µM), hits mostly inhibitors; 91,000 tested, 0.14% active; AID 1347430; note: nearly all actives have a fitted effect of over 65% in size
GPR32 ag = agonists of human resolvin D1 receptor DRV1 (GPR32) | O75388 | CHO-K1 GPR32 beta-arrestin PathHunter luminescence, 90 min; zero percent set by DMSO-only wells | activation, % at 76.9 µM | 48,000 tested, 2.5% active | AID 1346428;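 active = activation of at least 60% and not above a set upper limit, about 1 call in 100 departs from these limits; inconclusive = activation of 40% to 60%, or above that upper limit; inactive = activation under 40%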
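Readings come from a cell-based beta-arrestin complementation format: CHO-K1 GPR32 stable cells (2,500/well) treated 90 min with compounds, then beta-Gal substrate added for 1 h before chemiluminescence imaging.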
Large screens that a line does not name were inactive; ! = not confirmed by another sample. Unless noted, calls come from the whole dose curve; as a rule, active = well fitted curve in the direction sought with a large enough effect; inconclusive = small, poorly fitted or top-dose-only effect, or another doubt; inactive = no such curve, though single readings can be large; an effect the other way counts as inactive or inconclusive.

Cc1cccc(N2CCN(c3ncnc4onc(-c5ccc(F)cc5)c34)CC2C)c1 (configuration not stated)	AID inh inconclusive, UDG counterscr 79.4µM
Cc1ccc(C(Nc2ccccn2)c2ccc3cccnc3c2O)cc1 (configuration not stated)	GPR32 ag inconclusive
O=C1CN(S(=O)(=O)c2c(Cl)cccc2Cl)CCN1	none (no result: GPR32 ag)
Cc1ccc(C(=O)Nc2sc3c(c2C(=O)N2CCN(C)CC2)CCCCC3)cc1	none (no result: GPR32 ag)
CC(C)(C)c1cc(CCC(=O)NC2CC2)cc(C(C)(C)C)c1O	none (no result: GPR32 ag)
O=C(COc1ccccc1)NCCc1csc(-c2ccc(Cl)cc2)n1	GPR32 ag 95.0
CCOC(=O)c1ccc(N2C(=O)c3[nH]nc(-c4ccc(OC)cc4)c3C2c2ccccc2Cl)cc1 (configuration not stated)	none
O=C(/C=C/c1cn(CC(O)CN2CCCCCC2)c2ccccc12)c1ccc(Br)cc1 (configuration not stated)	AID inh inconclusive, GPR32 ag 88.0
COc1ccc(C(Nc2ccccn2)c2ccc3ccc(C)nc3c2O)cc1C (configuration not stated)	UDG counterscr inconclusive, GPR32 ag 89.8
O=C(c1cccn2c(=O)c3cc(Cl)ccc3nc12)N1CCN(c2ccccc2F)CC1	UDG counterscr 79.4µM
COc1ccc(/C=C/C(=O)Nc2ccc(Cl)c(Cl)c2)cc1	GPR32 ag 67.6
O=C(/C=C/c1cn(CC(O)CN2CCCCCC2)c2ccccc12)c1ccccc1 (configuration not stated)	AID inh inconclusive
CC(=O)c1cccc(NS(=O)(=O)c2cccc(S(=O)(=O)c3ccc(Br)cc3)c2)c1	GPR32 ag 63
Cc1ccc(-c2cc(C(=O)OCC(=O)NC34CC5CC(CC(C5)C3)C4)c3ccccc3n2)o1	none (no result: GPR32 ag)
COc1cccc2c1C(=O)c1c(O)c3c(c(O)c1C2=O)C[C@@](O)(C(C)=O)C[C@@H]3O[C@H]1C[C@H](N)[C@H](O)[C@H](C)O1	none (no result: AID inh, UDG counterscr)
COc1ccc(C)cc1NC(=O)Cn1c(=O)oc2cc(S(=O)(=O)NCc3ccccc3)ccc21	none
CCc1ccc(Nc2nc3ccccc3nc2NS(=O)(=O)c2ccccc2)cc1	AID inh 28.2µM!
COc1cc(-c2noc(CSc3nc(-c4ccc(F)cc4)cc(=O)[nH]3)n2)cc(OC)c1OC	none
Nn1c(SCc2ncc(-c3ccccc3)o2)nnc1-c1ccccc1Cl	none (no result: GPR32 ag)
CCOc1ccccc1NC(=O)CSc1nc2ccccc2c2nc(CCn3cncc3C)nn12	AID inh inconclusive, GPR32 ag 97.2
O=C(Nc1cccc(F)c1)c1ccc(-c2ccccc2)s1	GPR32 ag 68
O=C(Nc1nnc(S(=O)(=O)N2CCCCC2)s1)c1ccc(F)cc1	none
C=Cc1ccc(CSc2nc(-c3ccccc3C)nc3c2Cc2c(CO)cnc(C)c2O3)cc1	AID inh 44.7µM
CN(C(=O)/C(C#N)=C\c1ccc(OC(F)F)cc1)C1CCCCC1	none (no result: GPR32 ag)
N#Cc1nc(/C=C/c2cccs2)oc1N1CCCCCC1	none (no result: GPR32 ag)
Cc1nc(SCC(=O)NC(c2ccc3c(c2)OCCCO3)C(C)C)c(C#N)c(C)c1C (configuration not stated)	none (no result: GPR32 ag)
C=Cc1ccc(CSc2nc(-c3ccc(Cl)cc3)nc3c2Cc2c(CO)cnc(C)c2O3)cc1	none
Cc1cccc(C)c1NC(=O)CN(C)S(=O)(=O)c1ccc2[nH]c3c(c2c1)CCCC3	UDG counterscr inconclusive, GPR32 ag 62
CC(=O)c1cccc(NS(=O)(=O)c2ccc3c(c2)NC(=O)CC(=O)N3)c1	none
Cc1cccc(C(=O)Nc2nnc(S(=O)(=O)N3CCOCC3)s2)c1	GPR32 ag inconclusive
Fc1ccccc1NC(=S)NCCc1ccc(C(F)(F)F)cc1	none (no result: GPR32 ag)
COc1ccc(/C=C/C(=O)Nc2ccc(C)cc2)cc1	none
O=C(CCc1ncc(-c2ccc(F)cc2)o1)N1CCN(c2ccc([N+](=O)[O-])cc2)CC1	none (no result: GPR32 ag)
Cc1cccc(NC(=O)c2ccc(-c3ccccc3)s2)c1	none
Cc1cccc(C(=O)Nc2cc3nn(-c4ccc(C(C)C)cc4)nc3cc2C)c1	GPR32 ag 101.8
CONC(=O)c1ccc(C(=O)OC)cc1	none (no result: GPR32 ag)
COc1ccc(NC(=O)Cn2c(=O)oc3cc(S(=O)(=O)NCc4ccccc4)ccc32)c(OC)c1	UDG counterscr inconclusive
Cc1ccc(S(=O)(=O)C(CC(=O)c2ccccc2)C(=O)c2ccc(Cl)cc2)cc1 (configuration not stated)	none (no result: GPR32 ag)
COc1ccc(-c2noc(CSc3nc4ccccc4[nH]3)n2)cc1	GPR32 ag 96.1
COc1ccc(-c2noc(CSc3nc(N)cc(=O)[nH]3)n2)cc1	GPR32 ag 98.3
CCc1ccc(OCC(=O)Nc2ccc(Cl)c(-c3nc4ncccc4o3)c2)cc1	GPR32 ag 118
CCCCN(C)CC(O)Cn1cc(/C=C/C(=O)c2ccc(OC)c(OC)c2)c2ccccc21 (configuration not stated)	AID inh inconclusive
